# Results filed as inconclusive are left out. Entries that show only a call come without a potency. Active and inactive are the calls of the source. Unless noted, calls come from the whole dose curve; as a rule, active = well fitted curve in the direction sought with a large enough effect; inconclusive = small, poorly fitted or top-dose-only effect, or another doubt; inactive = no such curve, though single readings can be large; an effect the other way counts as inactive or inconclusive.
# Assays:
# [1] = target: Glucocorticoid receptor (Homo sapiens) (UniProt P04150); test: GR-GFP Redistribution (AID 450;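 active = compounds whose dose series gives a full or clear partial fitted curve of increased nuclear translocation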; note: potency is the fitted concentration of half-maximal effect); settings: U2OS GR-GFP nuclear translocation, laser cytometry, 2 h
# Sequence of Glucocorticoid receptor (Homo sapiens) (P04150 whole entry, looked up, the tested form may be a part): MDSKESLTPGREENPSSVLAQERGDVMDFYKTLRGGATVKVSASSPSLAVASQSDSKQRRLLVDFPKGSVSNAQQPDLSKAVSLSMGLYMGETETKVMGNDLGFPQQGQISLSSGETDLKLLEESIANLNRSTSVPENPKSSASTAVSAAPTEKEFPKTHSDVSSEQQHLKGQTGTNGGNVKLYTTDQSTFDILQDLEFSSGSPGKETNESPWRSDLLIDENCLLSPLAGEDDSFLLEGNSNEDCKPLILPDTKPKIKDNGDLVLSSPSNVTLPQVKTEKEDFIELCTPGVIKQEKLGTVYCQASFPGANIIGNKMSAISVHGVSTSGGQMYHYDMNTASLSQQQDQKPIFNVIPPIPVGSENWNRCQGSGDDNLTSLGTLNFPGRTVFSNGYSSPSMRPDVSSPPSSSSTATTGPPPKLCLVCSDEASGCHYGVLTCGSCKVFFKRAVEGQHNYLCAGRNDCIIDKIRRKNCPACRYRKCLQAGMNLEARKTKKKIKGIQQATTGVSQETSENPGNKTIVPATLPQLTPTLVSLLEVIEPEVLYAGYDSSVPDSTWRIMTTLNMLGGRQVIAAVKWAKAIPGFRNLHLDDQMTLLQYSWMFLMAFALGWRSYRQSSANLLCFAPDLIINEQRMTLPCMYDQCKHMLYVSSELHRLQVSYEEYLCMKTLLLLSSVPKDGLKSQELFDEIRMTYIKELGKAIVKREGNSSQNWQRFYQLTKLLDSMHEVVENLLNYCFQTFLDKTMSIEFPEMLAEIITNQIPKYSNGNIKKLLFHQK
# [2] = target: Glucocorticoid receptor (Homo sapiens) (UniProt P04150); test: GR-EFC Redistribution (AID 451; calls by dose curve; note: potency is the fitted concentration of half-maximal effect); settings: CHO-K1 GR-EFC translocation, beta-gal luminescence, 2 h
# Outline: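 CHO-K1 cells expressing nuclear EA and GR-ED fragments of b-gal; compounds titrated up to 46 uM final, 2 h at 37 C. GR nuclear translocation read as complemented b-gal luminescence after 1 h RT detection.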
# [3] = target: Mitogen-activated protein kinase 10 (Mus musculus) (UniProt Q61831); test: JNK3 AlphaScreen Assay (AID 530; active = well fitted curve in either direction with a large enough effect, not every such curve was filed as active;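 note: kinase came from lysate of stimulated human HepG2 cells; signal reports phosphorylation of biotinylated GST-cJun 1-79 at Ser73 with 10 µM ATP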); settings: JNK3 lysate, c-Jun phosphorylation; series mostly up to 57.1 µM
# Outline: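 HepG2 lysate (IL-1b/TNFa pre-activated) + biotin-GST-cJun 1-79 + anti-pSer73 cJun; cpd titration, 15 min RT; ATP 10 uM start; Tris pH 7.6, MgCl2, DTT, vanadate; beads in EDTA buffer; AlphaScreen.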
# [4] = qHTS Assay for Lipid Storage Modulators (AID 1519; calls by dose curve); settings: Drosophila S3 cells, BODIPY lipid droplet/cell ratio, laser cytometry, cells loaded with oleic acid; for activity change, negative = inhibition: at 57.5 µM (top of the series)
# Outline: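 Cells seeded at 5,000 per well were treated with compounds over a concentration series and loaded with oleic acid (400 uM, as added). Lipid droplet fluorescence (488 nm excitation, 500-530 nm channel) was read by laser-scanning cytometry and normalized to 20 uM Triacsin C.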
# [5] = target: Ubiquitin carboxyl-terminal hydrolase 1 (Homo sapiens) (UniProt O94782); test: Inhibitors of USP1/UAF1: Pilot qHTS (AID 504865); settings: purified USP1/UAF1, Ub-rhodamine cleavage fluorescence; series mostly up to 114 µM;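 note: rhodamine fluorescence freed from ubiquitin-rhodamine substrate followed over time; top concentration of the series differs between compounds; nearly all actives have a fitted effect of over 35% in size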
# Sequence of Ubiquitin carboxyl-terminal hydrolase 1 (Homo sapiens) (O94782 whole entry, looked up): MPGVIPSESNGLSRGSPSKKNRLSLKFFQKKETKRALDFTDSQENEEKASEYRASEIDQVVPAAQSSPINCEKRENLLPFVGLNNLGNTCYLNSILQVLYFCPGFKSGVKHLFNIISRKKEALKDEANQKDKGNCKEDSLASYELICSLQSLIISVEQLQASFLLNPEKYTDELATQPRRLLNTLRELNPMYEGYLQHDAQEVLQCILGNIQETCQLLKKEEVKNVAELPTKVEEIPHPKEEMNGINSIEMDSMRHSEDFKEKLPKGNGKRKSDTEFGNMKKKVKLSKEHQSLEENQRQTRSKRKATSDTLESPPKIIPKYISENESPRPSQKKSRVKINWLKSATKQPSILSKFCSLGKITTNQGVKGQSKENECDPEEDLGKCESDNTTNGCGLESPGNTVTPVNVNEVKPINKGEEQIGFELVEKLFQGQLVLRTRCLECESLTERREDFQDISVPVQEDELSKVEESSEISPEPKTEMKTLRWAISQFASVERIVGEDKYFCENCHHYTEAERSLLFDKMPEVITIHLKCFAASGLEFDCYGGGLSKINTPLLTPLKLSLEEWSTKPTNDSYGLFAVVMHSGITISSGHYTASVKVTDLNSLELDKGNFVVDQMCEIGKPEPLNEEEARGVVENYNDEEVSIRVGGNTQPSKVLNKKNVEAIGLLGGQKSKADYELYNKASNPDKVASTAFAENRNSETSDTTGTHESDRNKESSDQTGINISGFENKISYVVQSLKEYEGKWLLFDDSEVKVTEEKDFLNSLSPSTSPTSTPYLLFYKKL
# Outline: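 1nM USP1/UAF1 + cpd, 15 min RT; start w/ Ub-Rho 150nM final; kinetic FL 480/540 nm, 6 reads q60 s. Buffer 50mM HEPES pH 7.8, 0.5mM EDTA, 1mM TCEP, 0.01% Tween-20, 0.1 mg/ml BSA.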
# [6] = target: DNA dC->dU-editing enzyme APOBEC-3G (Homo sapiens) (UniProt Q9HC16); test: qHTS for inhibitors of Vif-A3G interactions: Validation (AID 588379); settings: Vif-A3G protein interaction assay; series mostly up to 46.1 µM
# Sequence of DNA dC->dU-editing enzyme APOBEC-3G (Homo sapiens) (Q9HC16 whole entry, looked up): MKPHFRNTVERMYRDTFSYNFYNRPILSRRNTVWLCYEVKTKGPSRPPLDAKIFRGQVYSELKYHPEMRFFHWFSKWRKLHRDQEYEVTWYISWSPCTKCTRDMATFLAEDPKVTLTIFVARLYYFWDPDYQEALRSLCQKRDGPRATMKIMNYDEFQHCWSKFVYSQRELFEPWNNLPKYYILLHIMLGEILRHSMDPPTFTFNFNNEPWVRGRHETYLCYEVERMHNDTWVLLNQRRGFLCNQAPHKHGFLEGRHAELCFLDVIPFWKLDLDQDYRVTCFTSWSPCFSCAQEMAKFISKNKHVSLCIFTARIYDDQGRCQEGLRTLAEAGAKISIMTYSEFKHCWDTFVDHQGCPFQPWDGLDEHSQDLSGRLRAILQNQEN
# Outline: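 Yellow fluorescence (Ex 488, Em 500-530) of Vif-coexpressing HeLa A3G-eYFP cells, scanned by Acumen cytometer, reports blocked A3G degradation. Cells plated at 700/well overnight at 37 deg C before compound addition, then a further overnight compound incubation at 37 deg C.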
# [7] = tested on: Zika virus NS2B-NS3 protease; test: Primary screen GU AMC qHTS for Zika virus inhibitors (AID 1347154); settings: Zika NS2B-NS3 unlinked protease, AMC fluorogenic substrate; series mostly up to 54.1 µM; note: nearly all actives have a fitted effect of over 70% in size
# Outline: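 Unlinked Zika NS2B hydrophilic domain–NS3 protease complex at 25 nM in 10 mM Tris-HCl pH 8.0, 0.01% Tween 20, with an AMC peptide substrate. Fluorescence change (340/450 nm) over 15 min at room temperature, normalized to controls, fitted to 4-parameter Hill.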
# [8] = Primary qHTS for small molecule stabilizers of the endoplasmic reticulum resident proteome: Secreted ER Calcium Modulated Protein (SERCaMP) assay (AID 1508630); settings: SH-SY5Y GLuc-SERCaMP (Gaussia luciferase released on ER calcium loss) secretion, thapsigargin, luminescence; series mostly up to 38.4 µM; note: potency is the fitted concentration of half-maximal effect
# Outline: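 The SH-SY5Y reporter protocol was run at 3 concentrations up to 38.3 uM (primary) or 11 concentrations (follow-up): 16 h compound, 100 nM thapsigargin for 4 h, then extracellular luciferase luminescence.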
# [9] = target: Cytochrome P450 2C19 (Homo sapiens) (UniProt P33261); test: qHTS Assay for Inhibitors and Substrates of Cytochrome P450 2C19 (AID 899); settings: recombinant CYP2C19, luciferin-H EGE luminescence; series mostly up to 57.1 µM; note: nearly all actives have a fitted effect of over 60% in size
# Sequence of Cytochrome P450 2C19 (Homo sapiens) (P33261 whole entry, looked up): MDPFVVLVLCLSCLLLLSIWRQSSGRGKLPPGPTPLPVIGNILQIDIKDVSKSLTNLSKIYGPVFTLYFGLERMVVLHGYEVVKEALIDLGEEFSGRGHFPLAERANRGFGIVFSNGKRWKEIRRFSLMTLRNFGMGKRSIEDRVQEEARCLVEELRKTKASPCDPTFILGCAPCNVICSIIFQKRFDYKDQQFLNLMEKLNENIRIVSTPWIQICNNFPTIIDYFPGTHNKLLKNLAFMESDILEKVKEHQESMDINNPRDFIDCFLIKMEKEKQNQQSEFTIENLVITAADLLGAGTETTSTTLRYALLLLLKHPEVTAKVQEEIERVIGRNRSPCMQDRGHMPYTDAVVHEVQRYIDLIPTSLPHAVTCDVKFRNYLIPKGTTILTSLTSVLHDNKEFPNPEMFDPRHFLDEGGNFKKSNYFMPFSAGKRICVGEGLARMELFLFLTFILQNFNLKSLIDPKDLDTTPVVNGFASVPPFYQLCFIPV
# Outline: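 Luminescent read-out of luciferin formed from Luciferin-H EGE (10uM, equal to KM). Enzyme 5nM in 50mM KPO4; compound added, 10 min at 37C, then NADPH regenerating system for 60 min at 37C. Full inhibition defined by 57uM ketoconazole.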
# [10] = target: 3',5'-cyclic-AMP phosphodiesterase 4B (Homo sapiens) (UniProt Q07343); test: qHTS Assay for Inhibitors of PDE-IV (AID 607; active = well fitted activation curve with a large enough effect in the main read-out, with a control signal flat, not every such curve was filed as active); settings: HEK293 ACTOne CNG channel cells, membrane potential fluorescence; series mostly up to 22.9 µM
# Sequence of 3',5'-cyclic-AMP phosphodiesterase 4B (Homo sapiens) (Q07343 whole entry, looked up): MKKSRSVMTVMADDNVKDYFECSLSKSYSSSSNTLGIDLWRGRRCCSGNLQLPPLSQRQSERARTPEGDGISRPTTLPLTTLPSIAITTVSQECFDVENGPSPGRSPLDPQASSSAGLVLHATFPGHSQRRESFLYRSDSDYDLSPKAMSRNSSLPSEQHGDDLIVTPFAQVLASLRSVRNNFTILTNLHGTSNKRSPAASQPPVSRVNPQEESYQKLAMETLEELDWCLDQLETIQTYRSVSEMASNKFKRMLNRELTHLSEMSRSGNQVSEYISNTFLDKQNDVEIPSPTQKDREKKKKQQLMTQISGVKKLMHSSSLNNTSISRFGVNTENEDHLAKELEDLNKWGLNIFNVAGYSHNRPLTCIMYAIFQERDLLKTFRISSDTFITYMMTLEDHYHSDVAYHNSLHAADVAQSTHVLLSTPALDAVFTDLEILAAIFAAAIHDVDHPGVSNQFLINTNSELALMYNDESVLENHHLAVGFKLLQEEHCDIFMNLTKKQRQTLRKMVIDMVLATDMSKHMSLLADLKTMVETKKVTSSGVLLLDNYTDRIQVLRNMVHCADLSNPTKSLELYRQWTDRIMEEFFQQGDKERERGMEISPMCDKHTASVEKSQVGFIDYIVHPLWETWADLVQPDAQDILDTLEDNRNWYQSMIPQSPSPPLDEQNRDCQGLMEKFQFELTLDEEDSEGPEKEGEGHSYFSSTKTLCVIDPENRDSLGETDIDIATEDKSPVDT
# Outline: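 Live HEK293 cells with a modified cyclic nucleotide-gated (CNG) channel report intracellular cAMP via membrane-potential dye fluorescence (ex 535/em 590 nm). Endogenous PDE-IV was targeted. Compounds were tested at up to 22.9 uM final; RO 20-1724 100 uM served as control.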
# [11] = target: Cytochrome P450 1A2 (Homo sapiens) (UniProt P05177); test: p450-cyp1a2 (AID 410; calls by dose curve); settings: recombinant CYP1A2, luciferin-ME demethylation, luminescence; series mostly up to 57 µM
# Sequence of Cytochrome P450 1A2 (Homo sapiens) (P05177 whole entry, looked up): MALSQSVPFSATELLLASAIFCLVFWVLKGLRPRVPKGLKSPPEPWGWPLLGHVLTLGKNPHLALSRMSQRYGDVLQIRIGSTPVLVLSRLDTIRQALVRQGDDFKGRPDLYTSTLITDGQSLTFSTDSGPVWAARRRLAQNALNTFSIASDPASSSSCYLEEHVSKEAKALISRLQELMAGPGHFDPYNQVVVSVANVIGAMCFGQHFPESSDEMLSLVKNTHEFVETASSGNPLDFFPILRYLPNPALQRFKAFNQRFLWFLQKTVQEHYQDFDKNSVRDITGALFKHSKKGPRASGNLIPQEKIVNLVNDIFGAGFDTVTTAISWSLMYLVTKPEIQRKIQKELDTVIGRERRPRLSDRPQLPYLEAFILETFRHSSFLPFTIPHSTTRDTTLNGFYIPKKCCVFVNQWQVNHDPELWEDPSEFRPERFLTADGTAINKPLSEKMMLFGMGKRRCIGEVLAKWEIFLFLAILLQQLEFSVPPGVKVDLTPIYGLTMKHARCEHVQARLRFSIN
# Outline: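 Read-out is luminescence from luciferin produced by CYP1A2 demethylation of Luciferin-ME (100uM, at Km). Detection reagent stopped the 60 min NADPH-dependent reaction; signals were normalized to 57 uM furafylline.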
# [12] = measured here: cell count channel max response
# [13] = measured here: lipid channel max response
SMILES,Potency [1],Potency [2],Potency [3],"activity change, negative = inhibition [4]","max response [4, 12] [%]","max response [4, 13] [%]",Potency [5],Potency [6],Potency [7],Potency [8],Potency [9],Potency [10],Potency [11]
C[C@](N)(COP(=O)(O)O)C(=O)O,> 46 µM (inactive),> 46 µM (inactive),inactive,4.7% (inactive),16.3,21.4,inactive,inactive,inactive,31.6 µM (active),,,
O=C(O)[C@H]1CN[C@H](C(=O)O)C1,> 46 µM (inactive),> 46 µM (inactive),inactive,1.7% (inactive),-9.77,-9.55,inactive,inactive,inactive,inactive,inactive,,
Cc1ncc2c(c1O)COP(=O)(O)OC2,> 46 µM (inactive),> 46 µM (inactive),inactive,0.354% (inactive),-3.73,-4.32,inactive,inactive,inactive,inactive,,inactive,
N[C@@H](Cn1cc(F)c(=O)[nH]c1=O)C(=O)O,> 46 µM (inactive),> 46 µM (inactive),inactive,-2.96% (inactive),17.5,14.7,inactive,inactive,inactive,inactive,,,
N[C@H](C(=O)O)c1cccc(O)c1,> 46 µM (inactive),> 46 µM (inactive),inactive,7.87% (inactive),12.7,24.7,inactive,inactive,inactive,inactive,,,
CC[N+](C)(CC)CC(=O)Nc1c(C)cccc1C,> 46 µM (inactive),> 46 µM (inactive),inactive,0.67% (inactive),-9.49,-8.79,inactive,inactive,inactive,inactive,,inactive,
N[C@@H](C(=O)O)[C@H](CC(=O)O)c1ccc(Cl)cc1,,> 46 µM (inactive),inactive,-4.76% (inactive),-14.9,-17.6,,inactive,inactive,inactive,,,inactive
NC(=O)CCCCn1ccc(NC(N)=NCC(F)(F)F)n1,> 46 µM (inactive),> 46 µM (inactive),inactive,1.74% (inactive),5.7,6.79,inactive,inactive,inactive,inactive,,,
CC[C@@](N)(C(=O)O)c1ccc(C(=O)O)cc1,> 46 µM (inactive),> 46 µM (inactive),inactive,2.13% (inactive),-11.5,-11.5,inactive,inactive,inactive,inactive,,inactive,
